Data as given in PubChem BioAssay (Tox21).
Records with an inconclusive call do not appear. Unmarked numbers belong to inactive results. Calls follow the shape of the dose curve; as a rule, active = well fitted cell-killing curve with a large enough effect in the repeat runs; inconclusive = weak or mixed curves; inactive = flat fitted curve, though single readings scatter.

Experiment: qHTS RealTime-Glo MT Cell Viability Assay in HepG2 cells - 16 hour (AID 1224885); also: nearly all actives have a fitted effect of over 50% in size
Conditions: RealTime-Glo luminescence; series mostly up to 76.8 µM; activity change, negative = cytotoxic: at the top concentration
From the text: U.S. Tox21 Program National Center for Advancing Translational Sciences [NCATS] NIH Chemical Genomics Center [NCGC] U.S. Environmental Protection Agency [EPA] National Institutes of Environmental Health Sciences [NIEHS] National Toxicology Program [NTP] U.S. Food and Drug Administration [FDA] Tox21 Assay Overview: Measure of cell viability is critical in the cell-base assay. Analysis of cell viability is necessary for the characterization of cell responses to cytotoxic drugs and environmental stress. A RealTime-Glo MT Cell Viability Assay to monitor cell viability in real time of continues cell culture during 40 hours of compound treatment was used to screen Tox21 10K library compounds in HepG2 cells. The RealTime-Glo MT Cell Viability Assay is a nonlytic, homogeneous, bioluminescent method to measure cell viability in real time using a simple, plate-based method. The assay involves adding NanoLuc luciferase and a cell-permeant prosubstrate to cells in culture. Viable cells reduce the proprietary prosubstrate to generate a substrate for NanoLuc luciferase. This substrate diffuses from cells into the surrounding culture medium, where it is rapidly used by the NanoLuc Enzyme to produce a luminescent signal. The signal correlates with the number of viable cells, making the assay well suited for cytotoxicity studies.
Tox21 Assay Protocol Summary: The mixture of HepG2 cell suspension and reagents were dispensed at 600cells/6 ul/well in 1536-well tissue culture treated black solid bottom plates using a Multidrop dispenser. After the assay plates were incubated at a 37 C/5% CO2 incubator for 5 hours, 23 nL of compounds dissolved in DMSO, positive and negative controls was transferred to the assay plate by a pintool work station. The plates were incubated at 37 C for 40 hours. The luminescence intensity were measured at 0h, 8h, 16h, 24h, 32h and 40h time points using ViewLux plate reader during compound treatment.
% is scaled to controls: 0 for no effect and ±100 for the full control effect.

| SMILES | activity change, negative = cytotoxic |
| --- | --- |
| CCCCCCC(CCCCCCCCCCC(=O)OCC(COC(C)=O)OC(C)=O)OC(C)=O (stereo not given) | 1.73% [at 35.3 µM] |
| CC(O)CN(CCCN(C)C)CCCN(C)C (stereo not given) | 2.89% |
| Nc1ccc2cc(S(=O)(=O)O)ccc2c1 | 4.33% |
| NS(=O)(=O)c1cc2c(cc1Cl)NC(CSCc1ccccc1)=NS2(=O)=O | 4.34% [at 35.3 µM] |
| CC/C=C\CCCCO | 2.62% |
| COc1cccc(OC)c1 | 3.53% |
| CC(C)COC(=O)c1ccccc1O | -0.5% |
| OCC(O)[C@@H](O)[C@H](O)[C@H](O)CO[C@H]1O[C@H](CO)[C@@H](O)[C@H](O)[C@H]1O (stereo not given in full) | 0.936% |
| C[C@H]1O[C@@H](n2cc(F)c(=O)[nH]c2=O)[C@H](O)[C@@H]1O | 2.05% [at 35.3 µM] |
| COCc1ccc(COC)cc1 | 3.68% |
| CC1=CC(C)C(C=O)C(C)C1 (stereo not given) | 0.26% |
| COc1ccc(NC(C)=O)cc1 | 1.89% |
| CCn1cc(C(=O)O)c(=O)c2cc(F)c(N3CCN(C)CC3)cc21 | 0.92% [at 15.8 µM] |
| CCCCCCCCCCCCCCC | 2.69% |
| Cn1cnc2c(=O)[nH]c(N)nc21 | 2.03% |
| CN(C)CCn1nnnc1SCC1=C(C(=O)O)N2C(=O)[C@@H](NC(=O)Cc3csc(N)n3)[C@H]2SC1 | 5.66% [at 35.3 µM] |
| CC12CCC(CC1=O)C2(C)C (stereo not given) | 0.0799% |
| O=Cc1ccccc1[N+](=O)[O-] | 2.27% |
| CCCCNc1ccccc1 | -1.22% |
| COc1nc(C)nc(N)n1 | 1.06% |

| SMILES | activity change, negative = cytotoxic |
| --- | --- |
| CCCOc1ccccc1-c1nc2n[nH]nc2c(=O)[nH]1 | -2.51% [at 35.3 µM] |
| Cc1ccc(N)cc1[N+](=O)[O-] | 0.926% |
| CC(C)=CCC/C(C)=C/C(=O)O | 7.45% |
| Nc1ccn(C2CO[C@H](CO)O2)c(=O)n1 (stereo not given in full) | 6.57% [at 35.3 µM] |
| C=CC(=O)OCCCCCC | 1.59% |
| COc1cc(C(=O)N2CCOCC2)cc(OC)c1OC | 0.646% [at 35.3 µM] |
| CCN1CCCC1CNC(=O)c1cc(S(N)(=O)=O)ccc1OC (stereo not given) | -0.943% |
| N#CC1(O)CCCCC1 | 0.185% |
| CCOC(=O)Nc1ccc2c(c1)N(C(=O)CCN1CCOCC1)c1ccccc1S2 | -10.7% [at 35.3 µM] |
| CCCCOCC(C)OCC(C)O (stereo not given) | 0.276% |
| C=C(C)C(=O)NCCC[N+](C)(C)C | 0.312% |
| CCCCCCC(=O)OCC | -5.82% |
| COC(=O)CCCCCCCCC(=O)OC | 1.23% |
| C=CCSCC1Nc2cc(Cl)c(S(N)(=O)=O)cc2S(=O)(=O)N1 (stereo not given) | 0.164% [at 35.3 µM] |
| O=C(O)c1ccccc1S | 0.746% [at 35.3 µM] |
| CCCCCCCCCCCl | 0.74% |
| C=C[Si](OC)(OC)OC | 0.137% |
| CN(C)CCOC(c1ccc(Cl)cc1)c1ccccn1 (stereo not given) | 3.62% [at 35.3 µM] |
| CCCCCCCCC=O | 2.01% |
| C=C(C)C(=O)OCCCCCCCCCCCCCCCCCC | 0.444% [at 15.8 µM] |
